Source: publication PMC5700166
Residue numbers refer to the chain shown, from its start.

Tests used:
Experiment in all cases: protein-binding microarray (PBM); PBM: ~300 nM protein, 6 mM HEPES pH 7.8, 80 mM KCl, 0.5 mM EDTA, 0.5 mM EGTA, 6% glycerol, 35 ng/ul poly-dIdC, 1% milk, 1 h, room temperature; Ap Aiptasia and Nv Nematostella (sea anemones) / Co Capsaspora / Aq Amphimedon (sponge) / Dm Drosophila / Hu human; RHD is the Rel homology domain; high values mean tight binding
Details in all cases: dsDNA, one strand shown
[1] = biological target: T1, GST-Ap-NF-kB RHD (Exaiptasia pallida (Aiptasia), UniProt A0A913YAJ5 2-422)
T1 sequence: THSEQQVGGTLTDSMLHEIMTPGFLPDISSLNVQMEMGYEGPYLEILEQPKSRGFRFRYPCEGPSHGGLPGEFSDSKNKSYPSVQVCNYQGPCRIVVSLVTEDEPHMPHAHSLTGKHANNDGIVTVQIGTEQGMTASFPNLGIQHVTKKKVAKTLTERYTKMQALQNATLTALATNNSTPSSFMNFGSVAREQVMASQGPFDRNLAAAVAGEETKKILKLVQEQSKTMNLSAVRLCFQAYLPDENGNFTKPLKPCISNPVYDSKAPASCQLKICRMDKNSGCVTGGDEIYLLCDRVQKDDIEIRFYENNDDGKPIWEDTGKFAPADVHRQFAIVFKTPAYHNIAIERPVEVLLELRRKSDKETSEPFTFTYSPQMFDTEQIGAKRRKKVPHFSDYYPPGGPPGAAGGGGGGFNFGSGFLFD

[2] = biological target: T2, GST-Nv-NF-kB (Cys allele) (Nematostella vectensis, UniProt E5G601 2-411)
T2 sequence: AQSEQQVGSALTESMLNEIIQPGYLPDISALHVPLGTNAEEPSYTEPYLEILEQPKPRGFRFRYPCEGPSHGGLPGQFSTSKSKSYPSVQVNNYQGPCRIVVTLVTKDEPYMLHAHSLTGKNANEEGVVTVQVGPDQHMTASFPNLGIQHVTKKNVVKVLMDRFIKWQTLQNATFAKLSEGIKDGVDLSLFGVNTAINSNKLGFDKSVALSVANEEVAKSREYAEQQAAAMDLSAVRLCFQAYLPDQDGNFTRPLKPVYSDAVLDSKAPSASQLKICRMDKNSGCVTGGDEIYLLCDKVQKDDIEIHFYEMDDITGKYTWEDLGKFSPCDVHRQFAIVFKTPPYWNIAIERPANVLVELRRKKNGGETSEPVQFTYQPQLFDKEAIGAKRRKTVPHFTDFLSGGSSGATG

[3] = biological target: T3, GST-Nv-NF-kB (Ser allele) (Nematostella vectensis, UniProt A7UNT2 2-411)
T3 sequence: T2 sequence with Q21R, C66S, S207N, E215Q, V217A, E225K, A268E, D399E

[4] = biological target: T4, GST-Co-NF-kB (Capsaspora owczarzaki, UniProt F1ARL5 200-546)
T4 sequence: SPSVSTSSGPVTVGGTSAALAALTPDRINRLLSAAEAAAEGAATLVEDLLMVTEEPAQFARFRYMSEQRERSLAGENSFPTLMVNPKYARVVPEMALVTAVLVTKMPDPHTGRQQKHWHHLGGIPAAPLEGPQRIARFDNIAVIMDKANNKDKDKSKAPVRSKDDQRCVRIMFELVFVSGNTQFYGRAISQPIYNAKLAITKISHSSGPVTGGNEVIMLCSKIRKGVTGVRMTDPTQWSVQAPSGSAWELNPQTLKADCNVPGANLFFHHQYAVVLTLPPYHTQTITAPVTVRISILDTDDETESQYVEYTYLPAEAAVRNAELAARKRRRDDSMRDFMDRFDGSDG

[5] = biological target: T5, GST-Dm-Relish (Drosophila melanogaster, UniProt Q94527 99-473)
T5 sequence: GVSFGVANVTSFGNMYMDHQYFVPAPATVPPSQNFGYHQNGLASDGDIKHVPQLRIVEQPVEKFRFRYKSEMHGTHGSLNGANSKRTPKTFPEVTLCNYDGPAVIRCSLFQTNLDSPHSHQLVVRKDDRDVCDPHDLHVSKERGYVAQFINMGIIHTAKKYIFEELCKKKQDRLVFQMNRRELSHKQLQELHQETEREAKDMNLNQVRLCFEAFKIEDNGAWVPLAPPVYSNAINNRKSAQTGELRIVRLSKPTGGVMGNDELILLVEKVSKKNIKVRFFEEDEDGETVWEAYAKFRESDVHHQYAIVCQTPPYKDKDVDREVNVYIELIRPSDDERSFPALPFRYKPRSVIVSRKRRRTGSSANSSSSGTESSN

[6] = biological target: T6, GST-Aq-NF-kB (Amphimedon queenslandica, UniProt A9Y5G7 2-389)
T6 sequence: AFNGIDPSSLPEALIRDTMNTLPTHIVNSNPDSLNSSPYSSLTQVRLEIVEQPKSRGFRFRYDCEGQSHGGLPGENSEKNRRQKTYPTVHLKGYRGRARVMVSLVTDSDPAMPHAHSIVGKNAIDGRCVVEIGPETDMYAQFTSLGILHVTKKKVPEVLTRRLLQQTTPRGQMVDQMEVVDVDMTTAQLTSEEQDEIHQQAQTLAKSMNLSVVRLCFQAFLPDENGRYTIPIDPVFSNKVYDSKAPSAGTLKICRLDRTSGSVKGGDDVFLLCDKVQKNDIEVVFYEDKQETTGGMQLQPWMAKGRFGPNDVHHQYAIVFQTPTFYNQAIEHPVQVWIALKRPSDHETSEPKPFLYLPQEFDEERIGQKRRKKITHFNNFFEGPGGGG

[7] = biological target: GST-Hu-p50 (Homo sapiens, UniProt P19838 7-356)
GST-Hu-p50, sequence (P19838 7-356): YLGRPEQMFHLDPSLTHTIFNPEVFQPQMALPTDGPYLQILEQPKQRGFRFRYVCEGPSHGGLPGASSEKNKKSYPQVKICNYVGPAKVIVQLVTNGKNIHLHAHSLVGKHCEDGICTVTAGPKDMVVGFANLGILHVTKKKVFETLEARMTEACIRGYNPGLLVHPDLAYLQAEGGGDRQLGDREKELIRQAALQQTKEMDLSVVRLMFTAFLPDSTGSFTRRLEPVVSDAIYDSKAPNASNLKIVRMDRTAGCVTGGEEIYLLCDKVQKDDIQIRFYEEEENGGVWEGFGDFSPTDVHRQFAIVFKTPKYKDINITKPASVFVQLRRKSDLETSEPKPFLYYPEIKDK

Sequence | binding signal [1] | binding signal [2] | binding signal [3] | binding signal [4] | binding signal [5] | binding signal [6] | binding signal [7]
CCGATTAACATCAGGGGAAACCATGATGTTAATCGGGTCTTGATTCGCTTGACGCTGCTG | 6.6 z-score | 7.42 z-score | 10.1 z-score | 8.24 z-score | 6.18 z-score | 5.84 z-score | 5.64 z-score
CCGATTAACATCAGGGCCTCCCCTGATGTTAATCGGGTCTTGATTCGCTTGACGCTGCTG | 6.07 z-score | 4.43 z-score | 3.22 z-score | 2.08 z-score | 7.13 z-score | 6.75 z-score | 3.91 z-score
CCGATTAACATCAGGGGAACCACTGATGTTAATCGGGTCTTGATTCGCTTGACGCTGCTG | 7.59 z-score | 6.92 z-score | 7.26 z-score | 5.2 z-score | 10.4 z-score | 7.58 z-score | 5.33 z-score
CCGATTAACATCAAGGGGGGGCGTGATGTTAATCGGGTCTTGATTCGCTTGACGCTGCTG | 4.19 z-score | 4.66 z-score | 4.86 z-score | 3.83 z-score | 3.7 z-score | 4.52 z-score | 4.17 z-score
CCGATTAACATCAAACATTCCCTTGATGTTAATCGGGTCTTGATTCGCTTGACGCTGCTG | 2.36 z-score | 4.96 z-score | 4.25 z-score | 1.95 z-score | 2.37 z-score | 5.41 z-score | 3.27 z-score
CCGATTAACATCAATCTCCCCCATGATGTTAATCGGGTCTTGATTCGCTTGACGCTGCTG | 6.53 z-score | 4.32 z-score | 6.24 z-score | 8.65 z-score | 2.05 z-score | 3.51 z-score | 5.94 z-score
CCGATTAACATCAGGGAAATACATGATGTTAATCGGGTCTTGATTCGCTTGACGCTGCTG | 3.25 z-score | 4.47 z-score | 4.73 z-score | 4.08 z-score | 8.18 z-score | 4.87 z-score | 3.02 z-score
CCGATTAACATCAGGGGAAGACCTGATGTTAATCGGGTCTTGATTCGCTTGACGCTGCTG | 5.91 z-score | 7.98 z-score | 6.51 z-score | 5.23 z-score | 8.75 z-score | 7.72 z-score | 4.98 z-score
CCGATTAACATCAGGATTGTCCCTGATGTTAATCGGGTCTTGATTCGCTTGACGCTGCTG | 2.96 z-score | 3.96 z-score | 2.92 z-score | 1.06 z-score | 1.57 z-score | 5.51 z-score | 2.84 z-score
CCGATTAACATCAGGGGAGTTACTGATGTTAATCGGGTCTTGATTCGCTTGACGCTGCTG | 5.46 z-score | 4.25 z-score | 4.83 z-score | 3.43 z-score | 7.83 z-score | 5.17 z-score | 4.45 z-score
CCGATTAACATCAAAACACTCCCTGATGTTAATCGGGTCTTGATTCGCTTGACGCTGCTG | 2.25 z-score | 3.3 z-score | 2.69 z-score | 2.06 z-score | 1.28 z-score | 4.45 z-score | 2.59 z-score
CCGATTAACATCACAGTCCCCCCTGATGTTAATCGGGTCTTGATTCGCTTGACGCTGCTG | 5.98 z-score | 5.07 z-score | 5.18 z-score | 5.62 z-score | 4.6 z-score | 4.63 z-score | 4.33 z-score
CCGATTAACATCAGCGATTCCCCTGATGTTAATCGGGTCTTGATTCGCTTGACGCTGCTG | 6.31 z-score | 6.55 z-score | 8.57 z-score | 5.5 z-score | 3.63 z-score | 4.44 z-score | 5.54 z-score
CCGATTAACATCACGGGGATTTATGATGTTAATCGGGTCTTGATTCGCTTGACGCTGCTG | 7.32 z-score | 7.95 z-score | 8.97 z-score | 4.67 z-score | 8.32 z-score | 5.47 z-score | 6.63 z-score
CCGATTAACATCAAACATTCCCCTGATGTTAATCGGGTCTTGATTCGCTTGACGCTGCTG | 6.81 z-score | 9.14 z-score | 9.23 z-score | 7.01 z-score | 4.9 z-score | 6.75 z-score | 5.95 z-score
CCGATTAACATCAGGGGGACTAATGATGTTAATCGGGTCTTGATTCGCTTGACGCTGCTG | 5.06 z-score | 4.36 z-score | 4.4 z-score | 4.79 z-score | 2.76 z-score | 4.27 z-score | 3.8 z-score
CCGATTAACATCAGGGGATTTAATGATGTTAATCGGGTCTTGATTCGCTTGACGCTGCTG | 7.05 z-score | 8.23 z-score | 9.99 z-score | 3.58 z-score | 7.98 z-score | 6 z-score | 6.98 z-score
CCGATTAACATCAGGGTAAACCCTGATGTTAATCGGGTCTTGATTCGCTTGACGCTGCTG | 3.1 z-score | 4.05 z-score | 2.62 z-score | 2.45 z-score | 5.92 z-score | 6.52 z-score | 2.7 z-score
CCGATTAACATCAGGAAACTCCCTGATGTTAATCGGGTCTTGATTCGCTTGACGCTGCTG | 5.65 z-score | 7.91 z-score | 4.86 z-score | 1.88 z-score | 5.39 z-score | 9.07 z-score | 5.86 z-score
CCGATTAACATCAAAACTCCCCTTGATGTTAATCGGGTCTTGATTCGCTTGACGCTGCTG | 8.31 z-score | 7.73 z-score | 8.37 z-score | 4.59 z-score | 7.49 z-score | 7.22 z-score | 6.44 z-score
CCGATTAACATCAACAAACCCCCTGATGTTAATCGGGTCTTGATTCGCTTGACGCTGCTG | 6.74 z-score | 5.37 z-score | 6.79 z-score | 2.52 z-score | 7.26 z-score | 5.03 z-score | 6.59 z-score
CCGATTAACATCAGAATTTTCCCTGATGTTAATCGGGTCTTGATTCGCTTGACGCTGCTG | 4.45 z-score | 7.42 z-score | 7.41 z-score | 5.08 z-score | 2.3 z-score | 6.44 z-score | 5.01 z-score
